Bioassay records (PubChem BioAssay)
Rows were chosen to be rich in hits. Some 5.5% of all compounds tested hit in one or more screens of this group.
MBNL1 CUG block: qHTS Assay for Inhibitors of MBNL1-poly(CUG) RNA binding. 280,000 compounds, 0.036% hits. TR-FRET MBNL1-His/biotin-(CUG)12 binding, 665/545 ratio. Potency, µM (series often up to 57.5 µM), for the others: at the highest dose activity change, negative = inhibition, hits mostly inhibitors; active = well fitted inhibition curve with a large enough effect in the signal ratio, with a control signal flat, not every such curve was filed as active; inconclusive = small, poorly fitted or top-dose-only effect, or effect the other way, or a change in a side signal; inactive = no such curve, though single readings can be large or run the other way; the % refers to the signal ratio; also: potency is read from the fitted curve at half-maximal effect; % is scaled to controls: 0 for no effect and ±100 for the full control effect
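Compound titration spanned 92 nM–58 uM against the MBNL1-His/biotin-(CUG)12 complex. After 60 min at room temperature with 5 nM streptavidin-XL665 and 0.055 ng/ul terbium anti-His, ratiometric 665/545 nm emission (Ex 340 nm) normalized to controls.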
RORgamma inh: qHTS for inhibitors of ROR gamma transcriptional activity. Nuclear receptor ROR-gamma (Mus musculus), P51450. Drosophila S2 Gal4-RORgamma UAS-luciferase reporter, 20 h. Potency, µM (doses to about 53.6 µM), for the others: top-dose activity change, negative = inhibition, hits mostly inhibitors. 310,000 compounds, 5.4% hits. AID 2551, 2010; also: potency is read from the fitted curve at half-maximal effect; % is scaled to controls: 0 for no effect and ±100 for the full control effect; nearly all actives have a fitted effect of over 60% in size
Target sequence (P51450 whole entry, looked up, the tested form may be a part): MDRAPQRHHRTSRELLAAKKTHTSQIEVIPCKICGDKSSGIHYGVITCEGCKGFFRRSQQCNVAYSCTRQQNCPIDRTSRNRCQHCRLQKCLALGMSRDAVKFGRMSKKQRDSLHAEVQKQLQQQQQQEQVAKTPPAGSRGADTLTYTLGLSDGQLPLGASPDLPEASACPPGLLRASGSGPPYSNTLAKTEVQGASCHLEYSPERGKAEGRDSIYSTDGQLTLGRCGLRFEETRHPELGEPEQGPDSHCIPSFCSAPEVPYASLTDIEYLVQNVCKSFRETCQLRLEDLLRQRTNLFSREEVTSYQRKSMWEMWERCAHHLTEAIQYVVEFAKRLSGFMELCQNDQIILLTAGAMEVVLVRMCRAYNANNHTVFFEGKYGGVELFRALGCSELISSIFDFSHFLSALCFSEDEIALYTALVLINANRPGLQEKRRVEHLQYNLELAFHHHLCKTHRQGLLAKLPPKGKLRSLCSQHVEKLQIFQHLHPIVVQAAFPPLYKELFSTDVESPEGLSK
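Schneider cells (Drosophila), stable Gal4 DBD–ROR gamma + UAS-luc; 1 hr cmpd preincubation; Cu2+ induction 700 uM final; 20 hr ambient; luminescence.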
CBFb RUNX1 block: qHTS Assay for Compounds Blocking the Interaction Between CBF-beta and RUNX1 for the Treatment of Acute Myeloid Leukemia; AID 1477, 2009; AlphaScreen CBFb-His/RUNX1-biotin binding, biochemical; Potency, µM (series often up to 59.8 µM), for the others: at the highest dose activity, negative = inhibition, actives largely listed as inhibitors; 230,000 tested, under 10 active; Runt-related transcription factor 1 (Homo sapiens) + Core-binding factor subunit beta …; also: % of control where 0% means no effect
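AlphaScreen proximity signal reports loss of binding between His-tagged CBF-beta and biotin-labelled RUNX1, each at 30 nM. Proteins are pre-associated for 20 minutes, compounds added for 15 minutes, then beads for 90 minutes, all at ambient temperature.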
Six1-Eya2 blk: qHTS Assay for Inhibitors of the Six1/Eya2 Interaction; AlphaScreen GST-Six1/His-Eya2 binding, biochemical; hits give low values; activity change, % (no concentration beside the values); 360,000 compounds, 0.56% hits; in the data active = activity change below about -65%; inconclusive = mostly about -30% to -63%; also: % is scaled to controls: 0 for no effect and ±100 for the full control effect
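Homogeneous AlphaScreen proximity assay pairing GST-Six1 with His-tagged Eya2 (added as 5X mix: 250 nM and 500 nM) in 50 mM Tris pH 8.0, 300 mM NaCl, 1 mM TCEP. Glutathione donor and nickel acceptor beads; 1 h, 37 °C, dark.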
VP16 counter: VP16 counterscreen qHTS for inhibitors of ROR gamma transcriptional activity; Drosophila S2 Gal4-VP16 UAS-luciferase, luminescence, 20 h; Potency, µM (series often up to 53.6 µM), for inactives: top-dose activity, negative = inhibition, most hits filed as inhibitors; 310,000 compounds, 3.5% hits;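 also: Gal4-VP16 expression switched on by copper sulfate through the metallothionein promoter; potency is read from the fitted curve at half-maximal effect; % is scaled to controls: 0 for no effect and ±100 for the full control effect; nearly all actives have a fitted effect of over 50% in size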
CtBP-E1A inh: qHTS Assay for Inhibitors of the CtBP/E1A Interaction; activity change, % (no concentration beside the values); 340,000 compounds, 0.49% hits; CtBP / adenovirus E1A interaction (AlphaScreen); AlphaScreen GST-E1A/His-CtBP binding, 1536-well; hits give low values; AID 651724, 2012; in the data active = activity change below about -65%; inconclusive = mostly about -30% to -63%; also: % is scaled to controls: 0 for no effect and ±100 for the full control effect
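Protein mix (5X: 125 nM each GST-E1A, His-CtBP) was incubated with pinned compound 2 h at 37 deg C in dark, in 50 mM Tris pH 8.0 buffer with 300 mM NaCl. Glutathione donor and nickel acceptor beads followed; AlphaScreen signal read after 1 h.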
An asterisk follows results filed as active; ? = inconclusive; / = no result shown; [ ] = another dose, or the depositor's remark. Unless noted, calls follow the shape of the dose curve; as a rule, active = well fitted curve in the direction sought with a large enough effect; inconclusive = small, poorly fitted or top-dose-only effect, or another doubt; inactive = no such curve, though single readings can be large; an effect the other way counts as inactive or inconclusive.

SMILES	MBNL1 CUG block	RORgamma inh	CBFb RUNX1 block	Six1-Eya2 blk	VP16 counter	CtBP-E1A inh
CC1NC(=O)NC1CCCCCC(=O)Nc1ccc(F)cc1 (configuration not stated)	0.1µM*	21.2%	/	5.0	-4.8%[10 µM]	7.7
Cc1ccc(C)c(S(=O)(=O)N2CCCOC2CNC(=O)C(=O)NCCc2ccco2)c1 (configuration not stated)	-1.8%	-11.7%	/	-14.1	-5.2%	4.2
CCSc1nnc(NC(=O)CN(C)S(=O)(=O)c2ccc(F)cc2)s1	-12.0%	20.9%	11.3%	2.6	3.2%	2.0
CCCOc1ccccc1/C=N/NC(=O)C1CC1	3.4%	8.91µM*	/	3.4	-1.0%	3.2
Cc1c(C(=O)NC(Cc2ccccc2)c2nc3ccccc3[nH]2)cccc1[N+](=O)[O-] (configuration not stated)	21.2%	-4.0%	11.5%	-7.7	3.1%	-20.9
COc1cccc(NC(=S)NNC(=O)c2c([N+](=O)[O-])c(C)nn2C)c1	8.2%	2.51µM*	-6.3%	-2.6	?	-14.0
Cc1ccc(Sc2ccc(NC(=O)CCl)cc2)c(C)c1	-11.5%	2.82µM*	-2.9%	-5.9	5.01µM*	0.9
Cc1ccc(S(=O)(=O)N2[C@H](CC(=O)c3ccc(F)cc3)OC[C@@H]2C(C)C)cc1	/	/	/	16.2	/	-4.0
CN(CC(=O)Nc1ccccc1C(F)(F)F)C(=O)c1ccc(-c2ccc(Cl)cc2)o1	/	/	/	-4.6	/	0.5
COc1cc(/C=C2\SC(c3ccc(C)cc3)=NC2=O)ccc1O	?	14.1µM*	-0.3%	-22.9	10µM*	?
CCOc1ccc(NC(=S)NNC(=O)CC(C)O)cc1 (configuration not stated)	6.1%	-15.5%	5.7%	3.0	1.5%	11.6
NC(=S)n1[nH]c(-c2ccc([N+](=O)[O-])cc2)c(N=Nc2cccc([N+](=O)[O-])c2)c1=O	5.3%	0.631µM*	-19.0%	-1.0	2.51µM*	-0.2
O=c1[nH]c(-c2ccccn2)cc2ccccc12	21.9%[11.5 µM]	5.01µM*	-5.5%	-15.7	?	?
Cc1cc(C)nc(SCCCNCc2ccc(Br)cc2)n1	0.9%	?	/	-7.6	?	/
CCCc1cc(=O)[nH]c(N/N=C/C=C\c2ccccc2)n1	?	7.08µM*	-15.5%	-8.3	3.6%[10 µM]	-9.0
CCN(CC(=O)NCc1ccc(Cl)cc1)C(=O)COc1cccc(C(F)(F)F)c1	/	/	/	-0.5	/	8.4
CCCCc1ccc(NC(=S)NCc2cccc(OC)c2)cc1	-4.0%	3.55µM*	2.2%	-5.5	0.3%[10 µM]	0.0
O=C(N/N=C/c1ccc([N+](=O)[O-])o1)C1CC1	?	7.94µM*	-20.4%	-11.6	3.6%	/
COc1ccc(CCC(=O)OCC(=O)N(CC(C)C)c2c(N)n(Cc3ccccc3)c(=O)[nH]c2=O)cc1	/	/	/	7.1	/	3.2
O=C(CNC(=O)C12CC3CC(CC(C3)C1)C2)N1CCCC(C(F)(F)F)C1 (configuration not stated)	/	/	/	-0.9	/	2.9
O=C(CCN1CCCCCC1)c1ccccc1	-2.7%	-8.2%	5.8%	-1.4	-8.4%	-3.5
CC(C)Cn1c(=O)c2ccccc2n2c(CCC(=O)NC3CCN(Cc4ccccc4)CC3)nnc12	-11.3%	-9.2%	/	4.3	2.0%	9.4
CCCCNC(=S)N1CCN(c2ccccc2Cl)CC1	-4.9%	11.2µM*	5.2%	3.6	16.4%	5.6
Cn1cccc1/C=C1\SC(=O)N(c2ccc(O)cc2)C1=O	?	2.82µM*	9.3%	-4.5	-20.0%	-1.2
Cc1oc(-c2ccccc2Cl)nc1CN1CCCCC1CO (configuration not stated)	15.3%	-9.9%	3.1%	3.8	9.3%	-3.8
